For 20 compounds, growth inhibition results are on record in PubChem BioAssay (NCI).

Assay [1] in a line: NCI Yeast Anticancer Drug Screen. Data for the rad50 strain (AID 155).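 Also: 0% = growth of vehicle-only cultures of the same strain.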 Conditions: S. cerevisiae rad50 strain growth inhibition; at 50.0 µM; active compounds read high. The procedure, abridged: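 Cells are treated with compound, grown, and their growth is then scored against vehicle-only cultures of the same repair-deficient yeast strain.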
Assay [2] can be described thus: NCI Yeast Anticancer Drug Screen. Data for the mec2-1 strain (AID 157). Conditions: S. cerevisiae mec2-1 strain, at 50.0 µM, active compounds read high. The gist of the method:
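mec2-1 yeast strain, carrying an alteration in DNA damage repair or cell cycle control, was exposed to compounds; growth inhibition was measured relative to vehicle-treated controls.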

A short description of assay [3]: NCI Yeast Anticancer Drug Screen. Data for the sgs1 mgt1 strain (AID 161).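 Also: 0% = growth of cultures given vehicle only.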 Conditions: S. cerevisiae sgs1 mgt1 strain, at 50.0 µM, active compounds read high. The procedure, abridged:
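Yeast cells carrying a defined DNA-repair defect were exposed to test compounds. Growth inhibition was measured relative to vehicle-treated controls.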

Assay [4] in a line: NCI Yeast Anticancer Drug Screen. Data for the cln2 rad14 strain (AID 165).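 Also: 0% = growth equal to vehicle treated cultures.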 To be noted: S. cerevisiae cln2 rad14 strain, at 50.0 µM, active compounds read high. The procedure, abridged:
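Yeast carrying cln2 and rad14 alterations (cell cycle control and DNA damage repair) were exposed to compounds. Growth inhibition was measured against vehicle-treated controls.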

A short description of assay [5]: NCI Yeast Anticancer Drug Screen. Data for the bub3 strain (AID 167). To be noted: S. cerevisiae bub3 mutant strain, at 50.0 µM, active compounds read high. The gist of the method: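 Part of a panel of yeast mutants defective in DNA damage repair or cell cycle regulation. Each strain is grown with compound, and inhibition is calculated relative to solvent-treated cultures.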

Assay [6] in a line: NCI Yeast Anticancer Drug Screen. Data for the mlh1 rad18 strain (AID 175). Conditions: S. cerevisiae mlh1 rad18 strain growth inhibition; at 50.0 µM; active compounds read high. The procedure, abridged: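 Growth inhibition of the yeast strain was measured after compound exposure and expressed relative to vehicle-treated controls. The strain carries defined defects in DNA damage repair.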

Structures are written as SMILES. About 79,000 compounds went through this panel and 15% of them were active in at least one assay; those are over-represented in the sample as a whole. A number with no mark means an inactive call. Activity calls are given as the source filed them. Rule as the data show it: active = growth inhibition above about 70%; inactive = the rest.

Regarding `N=C(N)c1ccc(C(=N)N)cc1`, the growth inhibition is -16.4% in assay [1]; -14.3% in assay [2]; -20.3% in assay [3]; -0.35% in assay [4]; -0.75% in assay [5]; -33.2% in assay [6].
`COc1ccc(-c2c3c(n(C4OC(COC(C)=O)C(OC(C)=O)C(OC(C)=O)C4OC(C)=O)c(=S)c2C#N)CCC3)cc1` (stereo not given): the growth inhibition in assay [1] was 28.8%; in assay [2] it was 35%; in assay [3] it was 43.3%; in assay [4], 32%; in assay [5], 46.8%; in assay [6], 20.9%.
On to `Nc1cccc(Cl)c1C(=O)O`, for which the growth inhibition in assay [1] is -28.1%; in assay [2], -30.2%; in assay [3] it was -10.8%; in assay [4], -11.7%; in assay [5], -25.8%; in assay [6] it was -19.2%.
In the case of `CN(C)C1=Nc2ccccc2C(=S)N2CSCC12` (stereo not given), the growth inhibition was -29% in assay [1]; -37.1% in assay [2]; -16.9% in assay [3]; -12.2% in assay [4]; -63.8% in assay [5]; -20.3% in assay [6].
In the case of `CCc1c(C)[nH]c2c1C(=O)CCC2`, the growth inhibition was 15.6% in assay [1]; -4.65% in assay [2]; 38.1% in assay [3]; 18.1% in assay [4]; 24.9% in assay [5]; 46.9% in assay [6].
Regarding `CCc1ccccc1OCC1CO1` (stereo not given), the growth inhibition in assay [1] was 10.9%; in assay [2], 3.5%; in assay [3], 11.2%; in assay [4] it was 2.2%; in assay [5], -11.9%; in assay [6], 18.2%.
Take `N#CC1C(=O)NC(=O)C(C#N)C1c1ccc(Cl)cc1Cl` (stereo not given): the growth inhibition in assay [1] was 38.9%; in assay [2] it was 10.1%; in assay [3], 32.6%; in assay [4], 22.1%; in assay [5], -3.55%; in assay [6] it was 19.9%.
Take `Cc1ccc(S(=O)(=O)Nn2c(O)c(C#N)c(-c3ccc(Cl)cc3)c(C#N)c2=O)cc1`: the growth inhibition was 1.3% in assay [1]; 20.3% in assay [2]; 11.2% in assay [3]; 11.5% in assay [4]; 15.5% in assay [5]; 32.3% in assay [6].
Consider `C(/C=N/NC1=NCCCN1)=N\NC1=NCCCN1`, for which the growth inhibition in assay [1] was -3.5%; in assay [2], -15.2%; in assay [3] it was -14.6%; in assay [4], 10.9%; in assay [5], -33.1%; in assay [6], -14.2%.
`Nc1nc2c(c(-c3ccccc3)n1)CN(CCCC(=O)O)C2=O`: the growth inhibition in assay [1] is 5.75%; in assay [2], 14.8%; in assay [3], 3.7%; in assay [4], -3%; in assay [5], 11.9%; in assay [6] it was -0.45%.
On to `COc1c(NC(=O)C(Br)C(Br)C(=O)O)cccc1[N+](=O)[O-]` (stereo not given), for which the growth inhibition in assay [1] was -20.9%; in assay [2], 19.5%; in assay [3] it was -7.65%; in assay [4], 85% (active); in assay [5] it was -2.85%; in assay [6], -2.25%.
On to `COc1ccc(C23C(=O)c4ccccc4N2O[C@H]2C(=O)N(c4ccccc4)C(=O)[C@H]23)cc1` (stereo not given in full), for which the growth inhibition was -22.2% in assay [1]; 20.1% in assay [2]; -36.5% in assay [3]; 7.9% in assay [4]; -30.6% in assay [5]; -21.1% in assay [6].
As to `O=C1C(c2ccccc2)=C(c2ccccc2)c2ccccc21`, the growth inhibition in assay [1] was -8.2%; in assay [2], 19.6%; in assay [3] it was 21%; in assay [4], -18.4%; in assay [5] it was 32%; in assay [6] it was 14.4%.
As to `CC(=O)OCC1OC(OC(C)=O)C(N(C)C(C)=O)C(OC(C)=O)C1OC(C)=O` (stereo not given), the growth inhibition is 32.8% in assay [1]; 18.6% in assay [2]; 26.8% in assay [3]; 20.6% in assay [4]; -0.55% in assay [5]; 35.6% in assay [6].
Take `COC(=O)/C(C#N)=C/Sc1ccccc1`: the growth inhibition in assay [1] is 61.6%; in assay [2] it was 33.7%; in assay [3] it was 38%; in assay [4], 7.2%; in assay [5] it was 26.6%; in assay [6], -7.7%.
In the case of `CC(=O)c1c2c(cc3c1CC1(C3)Cc3cc4c(c(C(C)=O)c3C1)CCC4)CCC2`, the growth inhibition in assay [1] is -21.5%; in assay [2], -31.4%; in assay [3], -4%; in assay [4] it was -5.45%; in assay [5], -3.35%; in assay [6] it was -30.6%.
Consider `Cn1c(=O)n(C2(C)CSC2)c2ccccc21`, for which the growth inhibition in assay [1] is -27.2%; in assay [2], -14.6%; in assay [3], -46.1%; in assay [4] it was -3.95%; in assay [5] it was -3.35%; in assay [6] it was -33.9%.
With `CCCCCCCCCC(C)(O)C(N)=O` (stereo not given), the growth inhibition in assay [1] was 15.1%; in assay [2], -6.15%; in assay [3] it was 13.2%; in assay [4], -21.6%; in assay [5] it was -5.65%; in assay [6], 9.65%.
As for `Cc1ccc(C)c(NC(=O)C(=O)C2C(=O)C3=C(CC2(C)C)Nc2ccccc2S3)c1` (stereo not given), the growth inhibition is -21.2% in assay [1]; -20.2% in assay [2]; -14.1% in assay [3]; -21.5% in assay [4]; -28.4% in assay [5]; -33% in assay [6].
As to `O=C(Cc1ccccc1)NN1C(=O)/C(=C\c2ccccc2)SC1=Nc1ccccc1`, the growth inhibition is 12% in assay [1]; -1.35% in assay [2]; 19.3% in assay [3]; 35.5% in assay [4]; 9.15% in assay [5]; 10.8% in assay [6].
